40 molecules from PubChem BioAssay (Tox21) can be followed below.

Records with an inconclusive call do not appear. The source made the active and inactive calls. Calls follow the shape of the dose curve; as a rule, active = well fitted cell-killing curve with a large enough effect in the repeat runs; inconclusive = weak or mixed curves, or effect the other way; inactive = flat fitted curve, though single readings scatter.

The assay is described as follows: qHTS assay to identify small molecule that activate the aryl hydrocarbon receptor (AhR) signaling pathway - cell viability counter screen (AID 743086).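 Also: HepG2 liver cells carrying the AhR DRE luciferase reporter; nearly all actives have a fitted effect of over 45% in size.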 The conditions noted are these: HepG2-AhR-luc viability, CellTiter-Fluor, 24 h; series mostly up to 70.3 µM. An excerpt: U.S. Tox21 Program National Center for Advancing Translational Sciences [NCATS] NIH Chemical Genomics Center [NCGC] U.S. Environmental Protection Agency [EPA] National Institutes of Environmental Health Sciences [NIEHS] National Toxicology Program [NTP] U.S. Food and Drug Administration [FDA] Tox21 Assay overview: The Aryl hydrocarbon Receptor (AhR), a member of the family of basic helix-loop-helix transcription factors, is crucial to adaptive responses to environmental changes. AhR mediates cellular responses to environmental pollutants such as aromatic hydrocarbons through induction of phase I and II enzymes but also interacts with other nuclear receptor signaling pathways A cell based HepG2-AhR-luc assay (HG2L7.5c1 cell line, developed by Dr. Michael S. Denison, University of California at Davis) was used to assess the activation of AhR. HepG2 (human hepatocellular carcinoma) cells were stably transfected with an Ah receptor-responsive firefly luciferase reporter gene plasmid containing 20 dioxin responsive elements and luciferase reporter gene. Increased luciferase activity can be used to identify the compounds that induce AhR activation. The cytotoxicity of the compounds screened against the HepG2-AhR-luc cell line was tested in parallel by measuring the cell viability using CellTiter-Fluor assay in the same wells.
Tox21 Assay Protocol Summary: 4000 cells in 5 uL/well were dispensed into white wall/solid bottom 1536-well plates using a Multidrop Combi (Thermo Fisher Scientific Inc., Waltham, MA) dispenser. After the assay plates were incubated at 37C for 5 h, 23 nL of compound or DMSO vehicle was transferred to the assay plates by a pintool station (Kalypsys, San Diego, CA). The plates were incubated at 37C for 24 hr. For cell viability measurement, 1 ul/well of CellTiter-Fluor reagent (Promega, Madison, WI) was added into the assay plates using a Flying Reagent Dispenser (FRD) (Aurora Discovery, CA),and then the assay plates were incubated at 37C for 30 min. The fluorescence intensity in the plates was measured using a ViewLux plate reader (PerkinElmer, Shelton, CT), followed by the addition of 4 uL of ONE-Glo Luciferase Assay reagent (Promega) using an FRD (Aurora Discovery). After the assay plates were incubated at room temperature for 30 min, luminescence intensity was measured using a ViewLux plate reader (Perkin Elmer).
(In qHTS, concentration-response curves come from the screen itself.)
As to `CC1(C(=O)Nc2ccc(O)c(Cl)c2Cl)CCCCC1`, the outcome was inactive. For `CCCCCCBr` the value was “inactive”; for `COc1cc(C[C@@H](C)N)c(OC)cc1C`, “inactive”. In the case of `O=C1OC(=O)C2C1C1(Cl)C(Cl)=C(Cl)C2(Cl)C1(Cl)Cl` (stereo not given), the molecule was classed as inactive. As for `COc1cc(OC)nc(NC(=O)NS(=O)(=O)c2ncccc2OCC(F)(F)F)n1`, the molecule was classed as inactive.

For `CN1C(=S)CN=C(c2ccccc2)c2cc(Cl)ccc21`, the outcome was inactive.

For `Cc1cc(C)nc(Nc2ccccc2)n1`, the outcome was inactive.

For the molecule `ClC(Cl)(Cl)C(Cl)(Cl)Cl`, the outcome was inactive.

Consider `CC(Cl)(Cl)[N+](=O)[O-]`, for which the molecule was called inactive. Take `Nc1cc(Cl)ccc1O`: the molecule was classed as inactive. With `CC(C)(C)NCC(O)c1cc(Cl)c(N)c(Cl)c1` (stereo not given), the call was inactive. In the case of `CCOP(=S)(Oc1cnc(C(C)(C)C)nc1)OC(C)C` (stereo not given), the molecule was called inactive. For `CNC(=O)Oc1ccc(N(C)C)c(C)c1` the value was “inactive”; for `Oc1c(Cl)cccc1Cl`, “inactive”; for `Cc1ncc2n1-c1ccc(Cl)cc1C(c1ccccc1F)=NC2`, “inactive”. With `N#Cc1c(Cl)cccc1Cl`, the call was inactive. For the molecule `N#Cc1ccncc1`, the result was inactive. In the case of `c1cc[c]([Hg][c]2ccccc2)cc1`, the molecule was classed as inactive. For `O=C1OC(c2ccc(O)c(S(=O)(=O)O)c2)(c2ccc(O)c(S(=O)(=O)O)c2)c2c(Br)c(Br)c(Br)c(Br)c21` the value was “inactive”. As to `CCCCc1ccc(O)cc1`, the call was inactive. For `CCSC(=O)N(CC)C1CCCCC1`, the outcome was inactive.

On to `CCC1(c2ccccc2)C(=O)NC(=O)NC1=O`, for which the molecule was classed as inactive.

Turning to `Nc1n[nH]c(N)n1`, the call was inactive.

Take `CC(COc1ccc(Oc2ccccc2)cc1)Oc1ccccn1` (stereo not given): the molecule was called inactive. Take `CC1CCC(=O)O1` (stereo not given): the outcome was inactive. In the case of `N#CCNCC#N` it was “inactive”; in that of `C[C@@H]1CN(C2CCC(C#N)(c3ccc(F)cc3)CC2)CC[C@]1(C(=O)O)c1ccccc1` (stereo not given in full), “inactive”.

Turning to `CN(N=O)C(N)=O`, the molecule was called inactive. `C=C(C)[C@@H]1CC=C(C=O)CC1`: the call was inactive. As for `CC(C)CP(=S)(S)CC(C)C`, the call was inactive. With `OCCSCSCCO`, the molecule was classed as inactive. In the case of `C1CCC(C2CCCCC2)CC1` it was “inactive”; in that of `O=NN1CCN(N=O)CC1`, “inactive”. With `COc1cc(OC)nc(NC(=O)NS(=O)(=O)c2ncccc2C(=O)N(C)C)n1`, the call was inactive. With `CN1C[C@@H](NS(=O)(=O)N(C)C)C[C@@H]2c3cccc4c3c(cn4C)C[C@H]21`, the result was inactive. Consider `CC1(C)C(=O)NC(=O)NC1=O`, for which the result was inactive.

Turning to `CCOc1nc(C(Cl)(Cl)Cl)ns1`, the molecule was called inactive.

Turning to `C[C@H]1CCC[C@H](O)CCCCCc2cc(O)cc(O)c2C(=O)O1`, the molecule was classed as inactive. Take `c1coc(-c2nc3ccccc3[nH]2)c1`: the outcome was inactive. In the case of `C#C[C@]1(O)C=C[C@H]2[C@@H]3CCC4=CC(=O)CC[C@@H]4[C@H]3CC[C@@]21CC` it was “inactive”.
